# Test results published in PMC4552634, “A New Set of Chemical Starting Points with Plasmodium falciparum Transmission-Blocking Potential for Antimalarial Drug Discovery” (PLoS ONE, 2015).
# Hit rate of the full screen: of about 13,000 compounds, about 3,200 (25%) showed an effect of 50% or more. The list shows a part of the results.
# Test system: P. falciparum stage V gametocytes
# Design: BacTiter-Glo ATP luminescence viability of purified stage V gametocytes in 384-well plates, per cent inhibition versus DMSO
# Settings: 48 h, 5 µM; inhibitor
row,SMILES,% Inhibition [%]
1,Cc1ccc(C(NC(=O)c2ccccc2)c2ccc3cccnc3c2O)cc1 (stereo not drawn) [TCMDC-125552],16.34
2,CNc1ccc(CNCc2cccc(-c3ccc(-c4nc5c(C)cccc5[nH]4)cc3)c2)cc1 [TCMDC-132979],-24.36
3,Clc1ccc(CNc2ccnc(NCc3ccc4c(c3)OCCCO4)n2)c(Cl)c1 [TCMDC-135116],30.31
4,CC[C@H](C)CNC(=O)c1cncc(-c2ccc(CNCC3CNCCCO3)cc2)c1 (stereo partly drawn) [TCMDC-134269],2.096
5,Cc1onc(-c2ccccc2)c1C(=O)Nc1nc(-c2ccccn2)nc2ccsc12 [TCMDC-135272],-61.64
6,Cc1ccc(Oc2ccc(CNc3nc(Nc4cccc(F)c4)nc(Nc4cccc(F)c4)n3)cc2)cc1 [TCMDC-135138],50.43
7,N#Cc1ccc(-c2ccc3nc(N4CCCN(C5CCC5)CC4)ccc3c2)cc1 [TCMDC-136368],18.23
8,O=C(NC1CCN(c2ccc(F)cc2[N+](=O)[O-])CC1)c1cccs1 [TCMDC-133786],14.81
9,CC(C)NCc1ccc(-c2cccc(NC(=O)c3ccc(C#N)cc3)c2)cc1 [TCMDC-132638],83.96
10,Cc1cc2c(/C=C/C(=O)NC3CCC(CCN4CCc5ccc(C#N)cc5CC4)CC3)cccc2[nH]1 (stereo not drawn) [TCMDC-139674],-23
11,O=C(Nc1ccc(Cl)cc1)c1cc(Cl)cc2[nH]c(C(F)(F)F)nc12 [TCMDC-141586],55.63
12,O=C(NCCCCN1CCC(c2ccc3c(c2OCc2ccncc2)CCCC3)CC1)c1ccc(-c2ccc(C(F)(F)F)cc2)cc1 [TCMDC-138733],60.19
13,COc1cc(Cc2cnc(N)nc2N)ccc1OCc1ccc(F)c(F)c1 [TCMDC-138591],9.532
14,CN(C)CCN(C)Cc1ccc(-c2cccc(-c3nc4ccccc4[nH]3)c2)cc1 [TCMDC-132567],5.675
15,COc1ccc(CN2CCC(C(=O)Nc3cccc(-c4cccc(Cl)c4)c3)CC2)cc1O [TCMDC-124610],-57.51
16,OCCN1CCN(Cc2ccc(-c3ccc(-c4nc5ccc(C(F)(F)F)cc5[nH]4)s3)cc2)CC1 [TCMDC-133034],6.44
17,Nc1ncc(-c2ccc(F)cc2)cc1-c1nc2ccc(Cl)cc2[nH]1 [TCMDC-138810],-32.19
18,CN(Cc1c(Cl)cnn1C)S(=O)(=O)c1ccc2ccccc2c1 [TCMDC-124903],3.551
19,Oc1ccc(CN2CCC(NCc3cccc4ccccc34)CC2)cc1 [TCMDC-141654],18.51
20,C=C(NC(=O)C1CCCCC1)C(=O)OC [TCMDC-131685],0.06563
21,O=S(=O)(Nc1cccc(CCN2CCCCC2CCN2CCCC2)c1)c1ccc(-c2ccccc2)cc1 (stereo not drawn) [TCMDC-134093],39.18
22,COc1ccc(NC(=O)Nc2cccc(-c3ccc(-c4nc5cccc(C)c5[nH]4)s3)c2)cc1 [TCMDC-133242],1.322
23,COc1ccc(-c2cnn3ccc(Nc4cc(OC)c(OC)c(OC)c4)nc23)cc1OC [TCMDC-134383],101

row,SMILES,% Inhibition [%]
1,O=C(NCCCCN1CCC(c2ccc3c(c2OCC2CC2)CCCC3)CC1)c1ccc(NC(=O)c2ccc(Cl)cc2)cc1 [TCMDC-138584],71.88
2,O=S(=O)(c1cccc2cccnc12)N1CCN(C2CCCCC2)CC1 [TCMDC-123840],8.014
3,O=C(NC1CCC(CN2CCC(c3c[nH]c4ccccc34)CC2)CC1)c1cnn(-c2ccccc2)c1-c1ccccc1Cl (stereo not drawn) [TCMDC-140375],25.23
4,COc1ccc(C(C(=O)NC2CCN(C[C@H](O)c3ccnc4ccc(OC)cc34)CC2)N2CCc3ccccc3C2)cc1 (stereo partly drawn) [TCMDC-140986],7.291
5,Cc1cc(-c2ccc(S(=O)(=O)Nc3cc4c(cc3OC(C)C)CCN(C)CC4)cc2)ccc1Cl [TCMDC-141488],42.37
6,Cc1c(-c2cccc(C(C)(C)NCCCN3CCCCC3)c2)cnc(N)c1C [TCMDC-138284],76.27
7,Cc1ccc(Cn2ncc(N3CCCNCC3)c(Cl)c2=O)cc1NC(=O)Nc1ccc(-c2ccccc2)cc1 [TCMDC-141924],99.19
8,c1ccc(CCNCc2ccc(-c3ccc(CNc4ccc5ncccc5c4)cc3)cc2)cc1 [TCMDC-140725],-47.08
9,NC(=O)c1cccc(C(=O)Nc2cccc(-c3ccc(-c4nc5ccccc5[nH]4)s3)c2)c1 [TCMDC-132195],9.45
10,CCOC(=O)c1ccc(NC(=O)Nc2ccc(-c3cccc(-c4nc5ccc(F)cc5[nH]4)c3)cc2)cc1 [TCMDC-133269],-27.05
11,COc1ccc2ncn(-c3ccc(C(N)=O)c(OCc4ccccc4C(F)(F)F)c3)c2c1 [TCMDC-134428],48.51
12,COc1cc(-c2nc3c4ccccc4c4ccccc4c3[nH]2)cc(OC)c1OC [TCMDC-123980],2.227
13,CC(C)N(Cc1cnc2nc(N)nc(N)c2n1)c1ccc(Cl)c(Cl)c1 [TCMDC-137675],8.837
14,COc1cc(NC(=O)NC(CCN2CCC3(CCc4ccccc43)CC2)c2ccc(Cl)c(Cl)c2)cc(OC)c1OC (stereo not drawn) [TCMDC-141765],-19.84
15,CCc1cc2c(cc1OCCN(C)C)N(C(=O)Nc1ccc(-c3ccncc3)c(Cl)c1)CC2 [TCMDC-139214],8.963
16,CC(C)N1CCC(N(Cc2ccc(-c3ccc(C(F)(F)F)cc3)cc2)C(=O)Cn2c(CCc3cccc(F)c3F)cc(=O)c3cn(C)nc32)CC1 [TCMDC-136048],117.7
17,COc1ccc2nccc(NC(=O)C3(O)CCC(NCc4ccc5c(c4)NCCS5)CC3)c2n1 (stereo not drawn) [TCMDC-141406],32.7
18,Cc1nc(N=C(N)N)nc2ccc(C(C)(C)C)cc12 [TCMDC-137936],-23.7
19,CCNc1cc(C(=O)N[C@@H](Cc2ccccc2)[C@H](O)CNC(C)(C)CSCC(C)C)cc(N2CCCC2=O)c1 [TCMDC-134311],69.93
20,CC(C)(CNCc1ccc(C(F)(F)F)cc1)c1nc(-c2ccc(Cl)c(O)c2)c(-c2ccnc(N)n2)[nH]1 [TCMDC-141162],38.42
21,O=C(CCc1cnc[nH]1)Nc1cccc(-c2cccc(-c3nc4ccccc4[nH]3)c2)c1 [TCMDC-132151],78.34
22,CCOc1ccc(C(=O)N2CCOC(CCN3CCC4(CCc5ccccc54)CC3)(c3ccc(Cl)c(Cl)c3)C2)cc1 (stereo not drawn) [TCMDC-135339],-28.45
